The values that follow come from PubChem BioAssay (NCATS).

The nature of assay [1]: qHTS for differential inhibitors of proliferation of Plasmodium falciparum line Dd2 (AID 1882). Further: series mostly up to about 29 µM; nearly all actives have a fitted effect of over 65% in size. To be noted: Potency: Plasmodium falciparum Dd2 proliferation inhibition. The gist of the method: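 Dd2-infected erythrocytes (0.3% parasitemia, 2.5% hematocrit final) incubated with compound 72 h at 37 C, 5% CO2; lysed with saponin/Triton buffer containing SYBR Green I, incubated overnight in the dark, then read by fluorescence (485/535 nm). Normalized to 0.29 uM artemisinin and DMSO.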

The nature of assay [2]: qHTS for differential inhibitors of proliferation of Plasmodium falciparum line W2 (AID 1883).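 Further: potency means the concentration at half of the fitted maximal effect; parasites grown with compound for 72 h before lysis and staining.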 To be noted: Potency: Plasmodium falciparum W2 proliferation inhibition. For orientation: qHTS replaces the single test concentration by a dilution series.
Assay [3] in a line: qHTS Assay for Modulators of Human Peripheral Myelin Protein 22 (PMP22) Expression/Activity (AID 1967; active means well fitted curve in the direction sought with a large enough effect in the signal ratio; the % refers to the signal ratio). A digest of the protocol:
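Mouse MSC80 Schwann cells carrying Pmp22 promoter–green click beetle luciferase plus EF-alpha–red luciferase control, dosed 24 h at 37 °C. Dual-filter luminescence, overlap-corrected; %Activity from green/red ratio normalised to untreated cells, concentration-response curves fitted.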

Assay [4] concerns the target ATP-dependent DNA helicase Q1 (Homo sapiens) (UniProt P46063). In words: qHTS Validation Assay for Inhibitors of RecQ-Like Dna Helicase 1 (RECQ1) (AID 2353). The gist of the method:
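50 nM RECQ1T1 preincubated 15 min with compound in Tris pH 8.0 buffer with MgCl2, DTT, Tween-20 and 2.5 ug/ml poly(dI-dC); started with 200 nM TAMRA/BHQ-2 forked duplex and 2 mM ATP. Unwinding read as fluorescence (525/598 nm), two reads 2 h apart.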

For assay [5], the target named is RecQ-like DNA helicase BLM (Homo sapiens) (UniProt P54132). In words: qHTS Validation Assay for Inhibitors of Bloom's syndrome helicase (BLM) (AID 2364). A digest of the protocol:
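50 nM BLM preincubated 15 min at room temperature with compound in pH 8.0 Tris buffer containing 2.5 ug/ml poly(dI-dC); started with 200 nM TAMRA/BHQ-2 forked duplex and 2 mM ATP (final). Unwinding read as TAMRA fluorescence increase, two reads 2 h apart.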

A short description of assay [6]: Cytometric Cell-Based qHTS for Inhibitors of the mTORC1 Signaling Pathway in MEF (Tsc2-/-, p53-/-) Cells (AID 2660).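 Further: percent of cells above a phospho-rpS6 to PI ratio cutoff in each well; series mostly up to about 38 µM.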 A digest of the protocol: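 Immunofluorescence qHTS of rpS6 Ser235/236 phosphorylation: MEFs (Tsc2-/-, p53-/-) treated 24 h, 37 C, in DMEM + 10% FBS. Alexa-488 signal normalized to PI count, referenced to rapamycin (7.5 nM) and DMSO; PI cell number recorded for viability.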

Assay [7] is described as follows: High Content Imaging Cell-Based qHTS for Inhibitors of the mTORC1 Signaling Pathway in MEF Cells (AID 2667).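 Further: Tsc2-/- p53-/- MEFs stably re-expressing wild-type Tsc2 exposed 24 h; series mostly up to about 38 µM.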 The gist of the method:
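WT MEFs (Tsc2-/-, p53-/- re-expressing Tsc2), in DMEM + 10% FBS, were treated with compound for 24 h at 37 C. Cells were then fixed and stained for phospho-rpS6 Ser235/236 with propidium iodide as cell count. Values are % positive cells, with thresholds set against rapamycin-treated cells.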

Assay [8] is described as follows: Cytometry Cell-Based qHTS for Inhibitors of the mTORC1 Signaling Pathway in MEF cells (AID 2668).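 Further: Tsc2-/- p53-/- mouse embryonic fibroblasts stably re-expressing wild-type Tsc2; percent cells positive for phospho-rpS6 Ser235/236 relative to propidium iodide stain; series mostly up to about 38 µM.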 A digest of the protocol:
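MEFs (Tsc2-/-, p53-/- stably expressing WT Tsc2) treated 24 h at 37 degree Celsius, fixed, stained with Alexa-488 anti-phospho-rpS6 Ser235/236 and propidium iodide; Acumen laser scanning. Reported as % positive cells, phospho-S6 normalized to PI.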

Assay [9] can be described thus: Validation screen for small molecules that induce DNA re-replication in MCF 10A normal breast cells (AID 463097). Further: nearly all actives have a fitted effect of over 60% in size. The gist of the method:
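MCF 10A cells exposed to compound 48 hr at 37 C, 5% CO2, then Hoechst-stained 40 min. Laser-scanning imaging of nuclear DNA content (405 nm ex, 500-530 nm em); re-replication scored as rise in nuclei with elevated fluorescence intensity.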

Assay [10] concerns the target Ubiquitin carboxyl-terminal hydrolase 2 (Homo sapiens) (UniProt O75604). In words: qHTS Validation Assay for Inhibitors of Ubiquitin-specific Protease USP2a Using CHOP2 as the Reporter (AID 463106). A digest of the protocol:
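USP2 core (10 nM final) was preincubated with compound 30 min at RT in pH 8.0 Tris/CaCl2/beta-ME/CHAPS buffer. Ub-CHOP2 and reporter substrate (25 nM final each) were then added, with fluorescence (Ex 485/Em 531) read after 60 min. Data were normalized to NEM full inhibition and fitted to concentration-response curves.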

The target in assay [11] is DNA polymerase III PolC-type (Bacillus subtilis (strain 168)) (UniProt P13267). In words: qHTS Validation Assay for the Inhibitors of DNA Replication in Gram-Positive Bacteria (AID 485295).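 Further: PicoGreen fluorescence of double-stranded DNA made on primed circular M13 template; series mostly up to about 57 µM.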 A digest of the protocol: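 Reconstituted B. subtilis Pol III holoenzyme (PolC, beta clamp, SSB, primase) preincubated with compound, then M13Gori single-stranded circular template with dNTPs/NTPs added; room temperature reaction. Stopped with EDTA/PicoGreen; dsDNA fluorescence read, EDTA as full-inhibition control.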
Sequence of DNA polymerase III PolC-type (Bacillus subtilis (strain 168)) (P13267 whole entry, looked up): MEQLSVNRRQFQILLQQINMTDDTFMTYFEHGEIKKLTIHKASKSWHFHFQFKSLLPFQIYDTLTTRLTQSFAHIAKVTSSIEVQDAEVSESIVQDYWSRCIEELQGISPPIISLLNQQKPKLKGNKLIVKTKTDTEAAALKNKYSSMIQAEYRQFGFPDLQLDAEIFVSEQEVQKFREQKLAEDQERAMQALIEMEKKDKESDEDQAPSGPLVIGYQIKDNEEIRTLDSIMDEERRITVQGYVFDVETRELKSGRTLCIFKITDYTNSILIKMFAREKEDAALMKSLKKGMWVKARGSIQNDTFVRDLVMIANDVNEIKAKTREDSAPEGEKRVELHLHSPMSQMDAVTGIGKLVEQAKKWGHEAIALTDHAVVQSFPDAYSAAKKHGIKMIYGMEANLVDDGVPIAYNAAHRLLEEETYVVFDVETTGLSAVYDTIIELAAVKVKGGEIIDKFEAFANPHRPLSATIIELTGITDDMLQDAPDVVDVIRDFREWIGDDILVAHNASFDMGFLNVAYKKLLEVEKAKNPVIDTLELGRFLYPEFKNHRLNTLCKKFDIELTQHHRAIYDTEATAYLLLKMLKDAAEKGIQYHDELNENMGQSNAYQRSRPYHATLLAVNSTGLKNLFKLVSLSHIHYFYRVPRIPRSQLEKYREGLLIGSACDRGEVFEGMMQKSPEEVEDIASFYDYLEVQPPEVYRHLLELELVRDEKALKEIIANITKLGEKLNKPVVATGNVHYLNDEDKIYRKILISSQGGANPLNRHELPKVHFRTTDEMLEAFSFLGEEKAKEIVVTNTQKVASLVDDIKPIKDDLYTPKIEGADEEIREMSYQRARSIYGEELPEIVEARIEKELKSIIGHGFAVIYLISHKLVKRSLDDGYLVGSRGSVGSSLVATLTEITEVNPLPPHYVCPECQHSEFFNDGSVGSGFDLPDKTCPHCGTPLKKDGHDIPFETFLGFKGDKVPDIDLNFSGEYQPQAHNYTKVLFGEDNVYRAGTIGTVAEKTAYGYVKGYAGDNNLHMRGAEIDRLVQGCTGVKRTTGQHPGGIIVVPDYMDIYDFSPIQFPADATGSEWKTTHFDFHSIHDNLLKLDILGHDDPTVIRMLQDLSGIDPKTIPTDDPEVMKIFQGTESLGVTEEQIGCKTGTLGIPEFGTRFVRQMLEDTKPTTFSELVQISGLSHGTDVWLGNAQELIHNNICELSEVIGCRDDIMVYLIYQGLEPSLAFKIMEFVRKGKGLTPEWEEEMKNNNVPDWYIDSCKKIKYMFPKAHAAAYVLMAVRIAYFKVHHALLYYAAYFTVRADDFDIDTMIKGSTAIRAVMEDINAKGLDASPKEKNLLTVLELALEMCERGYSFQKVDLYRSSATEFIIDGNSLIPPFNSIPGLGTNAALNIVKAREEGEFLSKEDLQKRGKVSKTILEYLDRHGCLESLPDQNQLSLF

The target in assay [12] is Beta-2 adrenergic receptor (Homo sapiens) (UniProt P07550). Nature of the assay: qHTS validation assay of beta-arrestin-biased ligands of beta2-adrenergic receptor (AID 485366). A digest of the protocol:
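Arrestin-recruitment (Tango) reporter: ligand-bound beta2-AR recruits beta-arrestin, releasing tTA, which upregulates luciferase. Titrations of up to 46 microM incubated 18 hr at 37 degrees C before luminescent readout.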

Assay [13] in a line: qHTS for differential inhibitors of proliferation of Plasmodium falciparum line HB3 (AID 1886).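 Further: parasites grown with compound for 72 h before SYBR Green readout.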 The note with it: Potency: Plasmodium falciparum HB3 proliferation inhibition.
Assay [14] addresses Ferritin light chain (Equus caballus) (UniProt P02791). In words: qHTS Validation Assay for Identification of Novel General Anesthetics (AID 2323). Further: series mostly up to about 77 µM. The gist of the method: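 Horse-spleen apoferritin (10 uM) in PBS with 50% saturated 1-aminoanthracene; compounds pin-transferred, 10 min at room temperature. Fluorescence read at 380/535 nm, normalized to free 1-AMA and 1-AMA/apoferritin values; four-parameter Hill fit.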

Assay [15] is described as follows: High Content Imaging Cell-Based qHTS for Inhibitors of the mTORC1 Signaling Pathway in MEF (Tsc2-/-, p53-/-) Cells (AID 2666). A digest of the protocol: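 Phospho-rpS6 (Ser235/236) immunofluorescence, normalized and scored as % positive cells using rapamycin and DMSO controls, was read in empty-vector Tsc2-/-, p53-/- MEFs after 24 h compound exposure at 37 C; propidium iodide counted cells.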

Assay [16] addresses Tumor susceptibility gene 101 protein (Homo sapiens) (UniProt Q99816). In words: qHTS Validation Assay for Iinhibitors of HIV-1 Budding by Blocking the Interaction of PTAP/TSG101 (AID 485342; calls by dose curve). The gist of the method:
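Tsg101 binding domain (10 uM) with FITC-labeled PTAP peptide (50 nM) in HEPES pH 7.5 buffer, 20 min at r.t. with compounds. Binding measured by fluorescence polarization.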

Assay [17] in a line: qHTS Validation Assay to Find Inhibitors of Chronic Active B-Cell Receptor Signaling (AID 485345; active means well fitted curve in the direction sought with a large enough effect in the main read-out, with a control signal flat, not every such curve was filed as active). A digest of the protocol:
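TMD8 ABC-DLBCL cells stably carrying doxycycline-inducible IkappaBalpha–green luciferase fusion plus unfused red luciferase; compounds 46 uM to 3 nM, 4 h at 37C with doxycycline. Corrected green/red luminescence ratio normalized to 10 uM MG-132 and basal cell wells; curves fitted.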

Results filed as inconclusive are left out. Activity calls are given as the source filed them. Unless noted, the call rests on the fitted dose curve; in most records, active means well fitted curve in the direction sought with a large enough effect; inconclusive means small, poorly fitted or top-dose-only effect, or another doubt; inactive means no such curve, though single readings can be large; an effect the other way counts as inactive or inconclusive.

Sequence of ATP-dependent DNA helicase Q1 (Homo sapiens) (P46063 whole entry, looked up): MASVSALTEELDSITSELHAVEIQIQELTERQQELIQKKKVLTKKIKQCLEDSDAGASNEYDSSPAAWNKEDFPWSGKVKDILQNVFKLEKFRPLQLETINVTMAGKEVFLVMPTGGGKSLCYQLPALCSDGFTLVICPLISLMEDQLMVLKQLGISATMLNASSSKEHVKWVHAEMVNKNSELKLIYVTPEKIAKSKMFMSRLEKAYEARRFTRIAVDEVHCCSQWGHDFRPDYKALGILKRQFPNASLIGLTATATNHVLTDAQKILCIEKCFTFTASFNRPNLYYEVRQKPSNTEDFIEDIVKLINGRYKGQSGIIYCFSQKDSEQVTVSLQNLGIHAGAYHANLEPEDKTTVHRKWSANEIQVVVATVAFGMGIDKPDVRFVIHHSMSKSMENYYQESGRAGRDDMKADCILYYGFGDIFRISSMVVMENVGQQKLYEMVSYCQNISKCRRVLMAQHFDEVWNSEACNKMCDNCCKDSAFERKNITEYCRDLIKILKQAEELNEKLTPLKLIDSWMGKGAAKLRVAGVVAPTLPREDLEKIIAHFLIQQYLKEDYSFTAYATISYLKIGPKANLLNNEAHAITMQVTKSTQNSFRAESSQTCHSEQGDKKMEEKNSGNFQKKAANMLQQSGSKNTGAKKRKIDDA
Sequence of Beta-2 adrenergic receptor (Homo sapiens) (P07550 whole entry, looked up): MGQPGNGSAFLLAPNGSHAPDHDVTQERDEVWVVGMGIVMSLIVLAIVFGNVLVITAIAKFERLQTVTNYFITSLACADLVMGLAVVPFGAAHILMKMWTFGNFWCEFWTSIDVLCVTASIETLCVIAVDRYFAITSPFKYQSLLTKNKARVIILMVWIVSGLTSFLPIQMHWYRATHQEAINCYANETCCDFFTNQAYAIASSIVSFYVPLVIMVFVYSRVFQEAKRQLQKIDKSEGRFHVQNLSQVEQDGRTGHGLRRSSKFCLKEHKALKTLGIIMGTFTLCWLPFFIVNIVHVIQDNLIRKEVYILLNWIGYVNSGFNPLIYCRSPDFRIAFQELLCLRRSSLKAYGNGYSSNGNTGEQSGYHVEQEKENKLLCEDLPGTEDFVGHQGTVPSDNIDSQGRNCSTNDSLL
Sequence of RecQ-like DNA helicase BLM (Homo sapiens) (P54132 whole entry, looked up): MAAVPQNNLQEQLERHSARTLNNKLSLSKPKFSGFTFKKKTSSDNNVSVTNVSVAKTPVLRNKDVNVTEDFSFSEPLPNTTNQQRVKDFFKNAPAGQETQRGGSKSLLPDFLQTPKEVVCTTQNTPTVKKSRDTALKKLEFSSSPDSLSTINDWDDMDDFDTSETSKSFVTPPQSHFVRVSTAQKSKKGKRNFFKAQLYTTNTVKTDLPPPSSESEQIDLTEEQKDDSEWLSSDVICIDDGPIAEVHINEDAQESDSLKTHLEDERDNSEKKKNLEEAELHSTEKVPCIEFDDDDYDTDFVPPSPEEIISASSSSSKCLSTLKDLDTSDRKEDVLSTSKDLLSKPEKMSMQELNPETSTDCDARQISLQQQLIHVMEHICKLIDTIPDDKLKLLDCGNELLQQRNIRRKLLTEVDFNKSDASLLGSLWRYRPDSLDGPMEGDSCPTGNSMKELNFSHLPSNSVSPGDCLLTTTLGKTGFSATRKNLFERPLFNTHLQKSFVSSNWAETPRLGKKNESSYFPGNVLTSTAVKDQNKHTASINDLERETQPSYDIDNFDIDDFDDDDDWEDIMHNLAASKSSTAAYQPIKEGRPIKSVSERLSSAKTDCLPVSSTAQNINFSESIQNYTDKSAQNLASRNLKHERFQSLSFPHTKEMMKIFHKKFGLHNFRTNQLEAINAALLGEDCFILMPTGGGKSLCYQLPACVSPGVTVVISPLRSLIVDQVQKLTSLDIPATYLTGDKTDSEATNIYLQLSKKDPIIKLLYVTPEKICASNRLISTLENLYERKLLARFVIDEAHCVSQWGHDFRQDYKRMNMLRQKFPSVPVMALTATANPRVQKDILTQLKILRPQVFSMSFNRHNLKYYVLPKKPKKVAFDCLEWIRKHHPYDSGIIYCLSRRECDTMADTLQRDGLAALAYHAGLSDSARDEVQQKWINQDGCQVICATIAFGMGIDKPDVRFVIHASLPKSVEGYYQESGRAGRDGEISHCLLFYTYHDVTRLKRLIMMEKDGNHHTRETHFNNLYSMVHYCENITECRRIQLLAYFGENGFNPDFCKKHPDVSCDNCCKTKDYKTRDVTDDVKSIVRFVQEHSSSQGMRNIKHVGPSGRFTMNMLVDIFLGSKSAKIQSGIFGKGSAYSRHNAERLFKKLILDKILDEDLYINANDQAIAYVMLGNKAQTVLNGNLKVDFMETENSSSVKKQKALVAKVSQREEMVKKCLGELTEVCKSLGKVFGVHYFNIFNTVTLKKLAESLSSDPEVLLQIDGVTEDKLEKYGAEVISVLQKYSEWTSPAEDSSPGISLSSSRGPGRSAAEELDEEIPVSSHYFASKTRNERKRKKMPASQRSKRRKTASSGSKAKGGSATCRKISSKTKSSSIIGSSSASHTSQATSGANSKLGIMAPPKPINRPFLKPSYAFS
Sequence of Ferritin light chain (Equus caballus) (P02791 2-175 limits assumed): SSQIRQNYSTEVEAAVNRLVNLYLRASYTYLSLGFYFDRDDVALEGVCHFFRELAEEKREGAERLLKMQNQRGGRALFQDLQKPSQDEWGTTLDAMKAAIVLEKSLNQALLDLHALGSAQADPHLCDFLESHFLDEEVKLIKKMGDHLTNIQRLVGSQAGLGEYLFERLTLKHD
Sequence of Tumor susceptibility gene 101 protein (Homo sapiens) (Q99816 whole entry, looked up, the tested form may be a part): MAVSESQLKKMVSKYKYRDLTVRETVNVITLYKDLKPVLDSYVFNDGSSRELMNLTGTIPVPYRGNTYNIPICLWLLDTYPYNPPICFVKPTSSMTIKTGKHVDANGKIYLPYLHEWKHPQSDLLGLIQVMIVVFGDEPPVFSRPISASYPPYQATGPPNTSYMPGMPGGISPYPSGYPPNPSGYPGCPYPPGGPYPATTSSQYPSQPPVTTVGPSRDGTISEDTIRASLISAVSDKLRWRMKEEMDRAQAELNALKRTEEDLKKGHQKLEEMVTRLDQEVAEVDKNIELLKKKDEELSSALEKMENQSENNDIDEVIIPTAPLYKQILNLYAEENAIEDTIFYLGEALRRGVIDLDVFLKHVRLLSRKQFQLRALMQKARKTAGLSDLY

For `CC(=O)O[C@H]1CC2(C)[C@@H](C[C@@H](O)[C@H]3[C@@]4(C)CC[C@@H](O)[C@@H](C)[C@@H]4CC[C@@]32C)C1=C(CCC=C(C)C)C(=O)O` (stereo not given in full), the Potency result in [1], in assay [4], in [5], in assay [7], in [8] and in assay [9] was “inactive” each time. The Potency entry in assay [10] and in assay [11] was “inactive” each time. In addition, the Potency in assay [2] was 10 µM (active). The compound was called inactive in assay [3], in [6] and in assay [12].

On to `Nc1ccc(CCNc2ncnc3c2ncn3C2OC(CO)C(O)C2O)cc1` (stereo not given), for which the Potency entry in assay [1], in assay [13], in assay [14], in assay [4], in assay [15] and in assay [7] was “inactive” each time. In addition, the Potency result in [8], in assay [9], in assay [10] and in [11] was “inactive” throughout. Moreover, the compound was called inactive in assay [3], in assay [6], in assay [16] and in assay [12].

In the case of `CCCn1c(=O)c2[nH]c(C3CCCC3)nc2n(CCC)c1=O`, the Potency entry in [1], in [13], in [14], in assay [4], in [5] and in assay [15] was “inactive” each time. In addition, the Potency result in [7], in [8], in assay [10] and in assay [11] was “inactive” throughout. The compound was called inactive in [6] and in assay [16].

As for `Oc1cc(O)c2c(c1)O[C@H](c1ccc(O)c(O)c1)[C@@H](O)C2`, the Potency result in assay [1], in assay [13], in [14], in [4], in assay [15] and in assay [7] was “inactive” each time. The Potency entry in assay [8], in assay [9], in assay [10] and in assay [11] was “inactive” throughout. In addition, the call in assay [6], in [16] and in [12] was inactive.

In the case of `N=C(N)SCCc1cnc[nH]1`, the Potency result in [1], in assay [13], in assay [14], in [4], in assay [5] and in assay [15] was “inactive” throughout. Moreover, the Potency entry in assay [7], in assay [8], in assay [9], in assay [10] and in assay [11] was “inactive” each time. Besides, the call in assay [3], in assay [6], in assay [16], in [17] and in assay [12] was inactive.

As to `CCCC[C@@]1(C2CCCC2)Cc2cc(OCC(=O)O)c(Cl)c(Cl)c2C1=O`, the Potency entry in assay [1], in [14], in [4], in assay [15], in assay [7] and in [8] was “inactive” in each case. The Potency result in assay [10] and in assay [11] was “inactive” throughout. Further, the Potency in assay [2] was 10 µM (active). The outcome in assay [6], in [16], in assay [17] and in assay [12] was inactive.

Consider `COc1ccccc1N1CCN(CCCNc2c(C)c(=O)n(C)c(=O)n2C)CC1`, for which the Potency result in assay [1], in assay [14], in assay [4], in assay [5], in assay [15] and in assay [7] was “inactive” throughout. Besides, the Potency entry in [9], in [10] and in [11] was “inactive” each time. In assay [2], the Potency is 8.91 µM (active). Besides, the call in [6], in assay [16], in assay [17] and in assay [12] was inactive.

With `N#Cc1cc2nc(O)c(O)nc2cc1[N+](=O)[O-]`, the Potency result in assay [1], in [13], in assay [4], in [15], in assay [7] and in assay [8] was “inactive” in each case. The Potency entry in assay [9], in [10] and in assay [11] was “inactive” each time. Moreover, the call in assay [3], in assay [6], in assay [16], in assay [17] and in [12] was inactive.

Take `CNC(=O)c1cc2c(cn1)[nH]c1ccccc12`: the Potency entry in assay [1], in assay [14], in assay [15], in assay [7], in assay [8] and in assay [9] was “inactive” each time. Besides, the Potency entry in [10] and in assay [11] was “inactive” throughout. Further, the Potency in [2] is 12.6 µM (active). The compound was called inactive in [16], in assay [17] and in assay [12].
